Results on 13 compounds are retold here after PubChem BioAssay (NCATS).

The subject of experiment [1] is Nanoluciferase (engineered Oplophorus gracilirostris luciferase). Nature of the experiment: Primary Nanoluciferase (NLuc) qHTS assay for identification of artifact compounds. (AID 1845222). A digest of the protocol:
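Diluted conditioned medium from NLuc-expressing S16 cells treated with compounds for 15 min at room temperature, then Nano-Glo substrate added; luminescence read after 5 min. Percent inhibition versus no-enzyme and DMSO controls fitted to 4-parameter Hill equation.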
(In general: Quantitative high-throughput screening tests each substance at several concentrations.)

A short description of experiment [2]: Quantitative High-Throughput drug screen in 47 multiple myeloma cell lines against the NCATS MIPE library collection: EJM_DSMZ cell viability assay (AID 1918926; further: nearly all actives have a fitted effect of over 30% in size; further: potency means the concentration at half of the fitted maximal effect). The essentials:
(§1)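 qHTS of the MIPE 4.0 collection: 500 myeloma cells/well, 48 h drug exposure at 37C in 5% CO2, then CellTiter-Glo for 5 min at room temperature before luminescence reading.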

A short description of experiment [3]: Quantitative High-Throughput drug screen in 47 multiple myeloma cell lines against the NCATS MIPE library collection: ARP1_JJKsccF8 cell viability assay (AID 1918928; further: nearly all actives have a fitted effect of over 40% in size; further: potency means the concentration at half of the fitted maximal effect). The essentials: (§2)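 Myeloma cells, 500 per well, were exposed to MIPE 4.0 drugs by pin transfer for 48 h at 37 °C, 5% CO2. Viability was read as ATP luminescence with CellTiter-Glo, normalised to DMSO-only (100%) and medium-only (0%) wells.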

The nature of experiment [4]: Quantitative High-Throughput drug screen in 47 multiple myeloma cell lines against the NCATS MIPE library collection: ARD_JJKsccE7 cell viability assay (AID 1918929; further: potency means the concentration at half of the fitted maximal effect). The essentials:
as §1

The nature of experiment [5]: Quantitative High-Throughput drug screen in 47 multiple myeloma cell lines against the NCATS MIPE library collection: Karpas620_DSMZ cell viability assay (AID 1918959). Further: nearly all actives have a fitted effect of over 30% in size. Further: potency means the concentration at half of the fitted maximal effect. A digest of the protocol:
(§3)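 Myeloma cell lines, 500 cells per well, exposed to MIPE 4.0 library compounds for 48 h at 37C, 5% CO2. Viability from ATP by CellTiter-Glo luminescence; normalised to DMSO (100%) and media-only (0%) wells.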

The nature of experiment [6]: Quantitative High-Throughput drug screen in 47 multiple myeloma cell lines against the NCATS MIPE library collection: KMM1_JCRB cell viability assay (AID 1918960). Further: nearly all actives have a fitted effect of over 30% in size. Further: potency means the concentration at half of the fitted maximal effect. A digest of the protocol: as §2
The nature of experiment [7]: Quantitative High-Throughput drug screen in 47 multiple myeloma cell lines against the NCATS MIPE library collection: KHM11_PLB cell viability assay (AID 1918962). Further: nearly all actives have a fitted effect of over 35% in size. Further: potency means the concentration at half of the fitted maximal effect. A digest of the protocol: as §3
A short description of experiment [8]: Quantitative High-Throughput drug screen in 47 multiple myeloma cell lines against the NCATS MIPE library collection: JIM1_ECACC cell viability assay (AID 1918964; further: potency means the concentration at half of the fitted maximal effect). A digest of the protocol:
as §1

Experiment [9] can be described thus: Quantitative High-Throughput drug screen in 47 multiple myeloma cell lines against the NCATS MIPE library collection: KMS27_JCRB cell viability assay (AID 1918970). Further: nearly all actives have a fitted effect of over 30% in size. Further: potency means the concentration at half of the fitted maximal effect. The note with it: KMS27 myeloma cells, CellTiter-Glo ATP viability, 48 h; viability (% of DMSO): at 45.8 µM (top of the series). The essentials:
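Myeloma cells (500 per well) were exposed to MIPE 4.0 compounds for 48 h at 37 °C, 5% CO2; viability was read as ATP luminescence with CellTiter-Glo, normalized to DMSO-only (100%) and media-only (0%) wells.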

The nature of experiment [10]: Quantitative High-Throughput drug screen in 47 multiple myeloma cell lines against the NCATS MIPE library collection: KMS12BM_JCRB cell viability assay (AID 1918971). Further: nearly all actives have a fitted effect of over 35% in size. Further: potency means the concentration at half of the fitted maximal effect. The essentials: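 Steps: seed 500 cells per well; pin-transfer MIPE 4.0 library; incubate 48 h at 37C, 5% CO2, humidified; add CellTiter-Glo, 5 min room temperature; read luminescence.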
Experiment [11] can be described thus: Quantitative High-Throughput drug screen in 47 multiple myeloma cell lines against the NCATS MIPE library collection: Delta47_JCRB cell viability assay (AID 1918925; further: nearly all actives have a fitted effect of over 45% in size; further: potency means the concentration at half of the fitted maximal effect). A digest of the protocol:
as §1

Experiment [12] is described as follows: Quantitative High-Throughput drug screen in 47 multiple myeloma cell lines against the NCATS MIPE library collection: INA6_PLB cell viability assay (AID 1918965; further: nearly all actives have a fitted effect of over 55% in size; further: potency means the concentration at half of the fitted maximal effect). The essentials:
as §3

Experiment [13] can be described thus: Quantitative High-Throughput drug screen in 47 multiple myeloma cell lines against the NCATS MIPE library collection: FR4_PLB cell viability assay (AID 1918924; further: nearly all actives have a fitted effect of over 35% in size; further: potency means the concentration at half of the fitted maximal effect). The essentials: as §3
The nature of experiment [14]: Quantitative High-Throughput drug screen in 47 multiple myeloma cell lines against the NCATS MIPE library collection: AMO1_DSMZ cell viability assay (AID 1918927; further: nearly all actives have a fitted effect of over 30% in size; further: potency means the concentration at half of the fitted maximal effect). The essentials:
as §1

Experiment [15] is described as follows: Quantitative High-Throughput drug screen in 47 multiple myeloma cell lines against the NCATS MIPE library collection: Karpas417_ECACC cell viability assay (AID 1918961). Further: potency means the concentration at half of the fitted maximal effect. The note with it: Karpas417 myeloma viability, CellTiter-Glo ATP luminescence, 48 h; viability (% of DMSO): at 45.8 µM (top of the series). A digest of the protocol:
as §3

Experiment [16] is described as follows: Quantitative High-Throughput drug screen in 47 multiple myeloma cell lines against the NCATS MIPE library collection: JIM3_ECACC cell viability assay (AID 1918963; further: nearly all actives have a fitted effect of over 35% in size; further: potency means the concentration at half of the fitted maximal effect). The essentials:
as §3

Experiment [17] can be described thus: Quantitative High-Throughput drug screen in 47 multiple myeloma cell lines against the NCATS MIPE library collection: JJN3_DSMZ cell viability assay (AID 1918966; further: potency means the concentration at half of the fitted maximal effect; nearly all actives have a fitted effect of over 50% in size). The essentials: as §1
Experiment [18] can be described thus: Quantitative High-Throughput drug screen in 47 multiple myeloma cell lines against the NCATS MIPE library collection: H1112_PLB cell viability assay (AID 1918967; further: nearly all actives have a fitted effect of over 30% in size; further: potency means the concentration at half of the fitted maximal effect). The essentials: as §1
A short description of experiment [19]: Quantitative High-Throughput drug screen in 47 multiple myeloma cell lines against the NCATS MIPE library collection: Karpas25_ECACC cell viability assay (AID 1918968; further: nearly all actives have a fitted effect of over 35% in size; further: potency means the concentration at half of the fitted maximal effect). The essentials:
as §1

Structures are written as SMILES. Values without a mark were called inactive. Records with an inconclusive call do not appear. Calls of active or inactive are those of the source. The call rests on the fitted dose curve; in most records, active means well fitted curve in the direction sought with a large enough effect; inconclusive means small, poorly fitted or top-dose-only effect, or another doubt; inactive means no such curve, though single readings can be large; an effect the other way counts as inactive or inconclusive.

With `COC(=O)N1CCN(Cc2cccc(NC(=O)Nc3ccc(C)nc3)c2F)CC1`, the Potency result in experiment [1], in [2], in experiment [3], in experiment [4], in experiment [5] and in experiment [6] was “inactive” in each case. Moreover, the Potency result in experiment [7], in [8] and in experiment [9] was “inactive” throughout. Besides, the Potency in experiment [10] is 20.9 µM (active).

Turning to `CC(C)(OCc1nn(Cc2ccccc2)c2ccccc12)C(=O)O`, the Potency result in experiment [1], in experiment [11], in experiment [3], in [5], in experiment [12] and in experiment [9] was “inactive” throughout. Also, the values for the Potency in [2] and in experiment [10] were 9.35 µM (active) and 0.418 µM (active), respectively.

Regarding `C[C@@H]1O[C@@H](O[C@H]2CC[C@@]3(C)[C@H](CC[C@@H]4[C@H]3C[C@@H](O)[C@]3(C)[C@@H](C5=CC(=O)OC5)CC[C@]43O)C2)C[C@H](O)[C@@H]1O[C@H]1C[C@H](O)[C@H](O[C@H]2C[C@H](O)[C@@H](O)[C@@H](C)O2)[C@H](C)O1` (stereo in doubt), the Potency is 0.0762 µM (active) in experiment [13]; 0.241 µM (active) in experiment [11]; 0.27 µM (active) in experiment [2]; 0.0679 µM (active) in [14]; 0.171 µM (active) in experiment [3]; 0.121 µM (active) in experiment [4]. The Potency is 0.171 µM (active) in experiment [5]; 0.0762 µM (active) in experiment [6]; 0.152 µM (active) in experiment [15]; 0.152 µM (active) in [7]; 0.191 µM (active) in experiment [16]; 0.0679 µM (active) in experiment [8]. The Potency in [12] is 0.171 µM (active); in experiment [17], 0.34 µM (active); in experiment [18], 0.34 µM (active); in experiment [9], 0.0959 µM (active); in experiment [10] it was 0.215 µM (active).

Take `CC1=C(C(=O)Nc2cc3cn[nH]c3cc2F)C(c2ccc(C(F)(F)F)cc2)CC(=O)N1` (stereo not given): the Potency entry in experiment [1], in experiment [11], in experiment [3], in experiment [4], in [5] and in [6] was “inactive” each time. Also, the Potency result in experiment [7] and in [18] was “inactive” each time. The Potency in [12] is 18.7 µM (active).

For the compound `Cc1ccc2c(c1)c1c(n2CCc2ccc(C)nc2)CCN(C)C1`, the Potency result in [1], in experiment [11], in experiment [2], in experiment [14], in experiment [4] and in experiment [5] was “inactive” in each case. In addition, the Potency result in [6], in experiment [15], in experiment [16], in [8] and in experiment [9] was “inactive” each time.

On to `Nc1ncnc2c1c(-c1cccc(OCc3ccccc3)c1)cn2C1CC(CN2CCC2)C1` (stereo not given), for which the Potency entry in experiment [1] was “inactive”. In addition, the Potency was 0.372 µM (active) in [11]; 14.8 µM (active) in experiment [14]; 2.96 µM (active) in experiment [4]; 2.96 µM (active) in [5]; 16.6 µM (active) in experiment [7]; 0.332 µM (active) in experiment [16]. The Potency in [8] is 0.469 µM (active); in [12] it was 20.9 µM (active); in experiment [17], 4.69 µM (active); in experiment [19], 1.18 µM (active); in [9], 1.87 µM (active).

In the case of `Cc1[nH]c(C=C2C(=O)Nc3ccc(S(=O)(=O)N(C)c4cccc(Cl)c4)cc32)c(C)c1C(=O)N1CCN(C)CC1`, the Potency was 26.4 µM (active) in experiment [13]; 14.8 µM (active) in experiment [11]; 23.5 µM (active) in [2]; 5.9 µM (active) in experiment [14]; 23.5 µM (active) in [3]; 9.35 µM (active) in experiment [5]. Moreover, the Potency is 6.62 µM (active) in [6]; 3.72 µM (active) in [15]; 18.7 µM (active) in experiment [7]; 20.9 µM (active) in [16]; 9.35 µM (active) in [8]; 11.8 µM (active) in [12]. The Potency was 20.9 µM (active) in experiment [17]; 20.9 µM (active) in [18]; 7.43 µM (active) in experiment [19]; 5.9 µM (active) in experiment [9]; 26.4 µM (active) in [10].

As for `CC(C)(C)c1nc(-c2cccc(NS(=O)(=O)c3c(F)cccc3F)c2F)c(-c2ccnc(N)n2)s1`, the Potency result in experiment [1] is “inactive”. Moreover, the Potency in [11] was 3.32 µM (active); in experiment [2] it was 20.9 µM (active); in experiment [4], 18.7 µM (active); in experiment [5] it was 20.9 µM (active); in [6], 3.32 µM (active); in experiment [15], 5.9 µM (active). The Potency in [7] is 5.9 µM (active); in experiment [12], 0.264 µM (active); in [17] it was 3.32 µM (active); in [18], 8.33 µM (active); in [9] it was 16.6 µM (active).

In the case of `CN(C)CCOc1cc(-c2cn[nH]c2)ccc1NC(=O)C1COc2ccccc2O1` (stereo not given), the Potency result in experiment [1], in experiment [5], in experiment [7] and in experiment [18] was “inactive” throughout. The Potency was 18.7 µM (active) in [16] and 13.2 µM (active) in experiment [12].

As to `N#CC(c1ccnc(NCCc2cccnc2)n1)c1nc2ccccc2s1` (stereo not given), the Potency in experiment [13] is 20.9 µM (active); in experiment [11] it was 11.8 µM (active); in experiment [2] it was 18.7 µM (active); in experiment [14] it was 6.62 µM (active); in [3] it was 18.7 µM (active); in experiment [4], 6.62 µM (active). The Potency was 9.35 µM (active) in experiment [5]; 4.69 µM (active) in [6]; 11.8 µM (active) in experiment [7]; 16.6 µM (active) in experiment [16]; 5.9 µM (active) in experiment [8]; 3.72 µM (active) in experiment [12]. For the same compound, the Potency in experiment [17] is 10.5 µM (active); in experiment [18], 18.7 µM (active); in experiment [19], 7.43 µM (active); in experiment [9] it was 7.43 µM (active).

As for `N[C@@H](CC(=O)N1CCn2c(nnc2C(F)(F)F)C1)Cc1cc(F)c(F)cc1F`, the Potency result in experiment [13], in experiment [11], in experiment [2], in [14], in experiment [3] and in experiment [4] was “inactive” throughout. Also, the Potency result in experiment [5], in experiment [6], in experiment [7], in experiment [8], in experiment [19] and in experiment [9] was “inactive” throughout. Also, the Potency entry in [10] is “inactive”.

As for `c1ccc(-c2oc3ncnc(NC[C@@H]4CCCO4)c3c2-c2ccccc2)cc1`, the Potency result in experiment [1], in experiment [14] and in [18] was “inactive” throughout. The Potency in experiment [5] is 6.62 µM (active); in experiment [6] it was 3.32 µM (active); in experiment [12] it was 16.6 µM (active); in experiment [17] it was 16.6 µM (active); in experiment [9], 4.69 µM (active); in experiment [10], 23.5 µM (active).

For `CNC1[C@H](O)C(O[C@@H]2C(O)C(O[C@H]3O[C@H]([C@@H](C)NC)CC[C@H]3N)[C@@H](N)C[C@H]2N)OC[C@]1(C)O` (stereo not given in full), the Potency result in [13], in experiment [11], in experiment [2], in experiment [14], in [3] and in experiment [4] was “inactive” throughout. The Potency result in experiment [5], in experiment [6], in [7], in [16], in experiment [12] and in experiment [18] was “inactive” in each case. The Potency result in experiment [19], in experiment [9] and in [10] was “inactive” throughout.
